Results reported in PubChem BioAssay (EPA / NIEHS).
Activity calls are given as the source filed them. The calls were made as follows: active = hit-call score of the fitted dose curve at least 0.9, where 1 is the maximum; inactive = score below 0.9.

Key:
[1] = read-out: Interleukin-6 (IL6), IL6 (gene 3569); assay: BSK_CASM3C_IL6: BioMAP Diversity Plus: CASM3C Assay for Interleukin-6 (IL6) Biomarker Activity for (AID 2283040); details: primary human coronary artery smooth muscle cells; actives raise or lower the signal
[2] = read-out: Tissue plasminogen activator (tPA), PLAT (gene 5327); assay: BSK_BE3C_tPA: BioMAP Diversity Plus: BE3C Assay for Tissue plasminogen activator (tPA) Biomarker Activity (AID 2283041); details: primary human bronchial epithelial cells; actives raise or lower the signal
In short: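 Human primary bronchial epithelial cells were dosed with chemical and tPA biomarker levels measured by ELISA 24 hours later. Activity was fitted bidirectionally against DMSO as negative control and baseline.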

[3] = read-out: Interleukin-8 (IL8), CXCL8 (gene 3576); assay: BSK_CASM3C_IL8: BioMAP Diversity Plus: CASM3C Assay for Interleukin-8 (IL8) Biomarker Activity (AID 2283042); details: primary human coronary artery smooth muscle cells; actives raise or lower the signal;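 also: IL-8 protein level quantified by ELISA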
[4] = read-out: Human Leukocyte Antigen - DR isotype (HLADR), HLA-DRA (gene 3122); assay: BSK_CASM3C_HLADR: BioMAP Diversity Plus: CASM3C Assay for Human Leukocyte Antigen - DR isotype (HLADR) Biomarker Activity (AID 2283043); details: primary human coronary artery smooth muscle cells; actives raise or lower the signal;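 also: cell-surface HLA-DR protein level quantified by ELISA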
[5] = read-out: Macrophage colony-stimulating factor (MCSF), CSF1 (gene 1435); assay: BSK_CASM3C_MCSF: BioMAP Diversity Plus: CASM3C Assay for Macrophage colony-stimulating factor (MCSF) Biomarker Activity (AID 2283044); details: primary human coronary artery smooth muscle cells; actives raise or lower the signal;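 also: M-CSF protein amount quantified by ELISA after 24 h exposure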
[6] = read-out: Low-density lipoprotein receptor (LDLR), LDLR (gene 3949); assay: BSK_CASM3C_LDLR: BioMAP Diversity Plus: CASM3C Assay for Low-density lipoprotein receptor (LDLR) Biomarker Activity (AID 2283045); details: primary human coronary artery smooth muscle cells; actives raise or lower the signal;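 also: LDLR protein level on the cell surface quantified by ELISA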
[7] = read-out: Monocyte Chemoattractant Protein-1 (MCP1), CCL2 (gene 6347); assay: BSK_CASM3C_MCP1: BioMAP Diversity Plus: CASM3C Assay for Monocyte Chemoattractant Protein-1 (MCP1) Biomarker Activity (AID 2283046); details: primary human coronary artery smooth muscle cells; actives raise or lower the signal;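 also: MCP-1 level quantified by ELISA 24 h after dosing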
[8] = BSK_CASM3C_Proliferation: Cell Proliferation Assessment in the BioMAP Diversity Plus: CASM3C Assay (AID 2283047); details: primary human coronary artery smooth muscle cells;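 also: sulforhodamine B total protein stain as relative cell number at 560 nm; sub-confluent cells exposed 48 h before staining; fitted both ways against DMSO so gain or loss of cell number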
[9] = read-out: Monokine induced gamma interferon (MIG), CXCL9 (gene 4283); assay: BSK_CASM3C_MIG: BioMAP Diversity Plus: CASM3C Assay for Monokine induced gamma interferon (MIG) Biomarker Activity (AID 2283048); details: primary human coronary artery smooth muscle cells; actives raise or lower the signal;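 also: MIG protein level measured by ELISA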
[10] = BSK_CASM3C_SRB: Viability Assessment in the BioMAP Diversity Plus: CASM3C Assay (AID 2283050); details: primary human coronary artery smooth muscle cells;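 also: total protein by SRB staining as cytotoxicity measure in parallel cultures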
[11] = read-out: Thrombomodulin, THBD (gene 7056); assay: BSK_CASM3C_Thrombomodulin: BioMAP Diversity Plus: CASM3C Assay for Thrombomodulin Biomarker Activity (AID 2283051); details: primary human coronary artery smooth muscle cells; actives raise or lower the signal;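 also: thrombomodulin protein level measured by ELISA 24 h after dosing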
[12] = read-out: Tissue Factor, F3 (gene 2152); assay: BSK_CASM3C_TissueFactor: BioMAP Diversity Plus: CASM3C Assay for Tissue Factor Biomarker Activity (AID 2283052); details: primary human coronary artery smooth muscle cells; actives raise or lower the signal;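 also: cell surface tissue factor protein level read by ELISA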
[13] = read-out: Interferon-gamma inducible Protein 10 (IP10), CXCL10 (gene 3627); assay: BSK_hDFCGF_IP10: BioMAP Diversity Plus: hDFCGF Assay for Interferon-gamma inducible Protein 10 (IP10) Biomarker Activity (AID 2283053); details: primary human foreskin fibroblasts; actives raise or lower the signal
In short: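 Human foreskin fibroblast primary cells (hDFCGF system) were dosed with chemical and assayed at 24 h; IP-10 measured by ELISA. Activity fitted bidirectionally relative to DMSO negative control as baseline.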

[14] = read-out: Urokinase-type plasminogen activator receptor (uPAR), PLAUR (gene 5329); assay: BSK_CASM3C_uPAR: BioMAP Diversity Plus: CASM3C Assay for Urokinase-type plasminogen activator receptor (uPAR) Biomarker Activity (AID 2283054); details: primary human coronary artery smooth muscle cells; actives raise or lower the signal;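 also: cell-surface uPAR protein level quantified by ELISA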
[15] = read-out: Vascular cell adhesion molecule 1 (VCAM1), VCAM1 (gene 7412); assay: BSK_CASM3C_VCAM1: BioMAP Diversity Plus: CASM3C Assay for Vascular cell adhesion molecule 1 (VCAM1) Biomarker Activity (AID 2283055); details: primary human coronary artery smooth muscle cells; actives raise or lower the signal;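 also: VCAM-1 protein level quantified by ELISA on the cells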
[16] = read-out: Collagen III, COL3A1 (gene 1281); assay: BSK_hDFCGF_CollagenIII: BioMAP Diversity Plus: hDFCGF Assay for Collagen III Biomarker Activity (AID 2283056); details: primary human foreskin fibroblasts; actives raise or lower the signal
In short: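 Human foreskin primary fibroblasts were exposed to test chemicals for 24 h, after which collagen III was quantified by ELISA. Activity was fitted bidirectionally against DMSO as negative control and baseline.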

[17] = read-out: Epidermal growth factor receptor (EGFR), EGFR (gene 1956); assay: BSK_hDFCGF_EGFR: BioMAP Diversity Plus: hDFCGF Assay for Epidermal growth factor receptor (EGFR) Biomarker Activity (AID 2283057); details: primary human foreskin fibroblasts; actives raise or lower the signal
In short: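 Primary human foreskin fibroblasts were exposed to compound for 24 h, after which cell-surface EGFR was quantified by ELISA. Activity was fitted bidirectionally against the DMSO negative control as baseline.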

[18] = read-out: Interleukin-8 (IL8), CXCL8 (gene 3576); assay: BSK_hDFCGF_IL8: BioMAP Diversity Plus: hDFCGF Assay for Interleukin-8 (IL8) Biomarker Activity (AID 2283058); details: primary human foreskin fibroblasts; actives raise or lower the signal
In short: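 hDFCGF human dermal fibroblasts; 24 h chemical exposure; IL-8 by ELISA; bidirectional curve fit vs DMSO baseline; gain or loss of signal scored.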

[19] = BSK_hDFCGF_Proliferation: Cell Proliferation Assessment in the BioMAP Diversity Plus: hDFCGF Assay (AID 2283059); details: primary human foreskin fibroblasts;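 also: curves fitted for both rise and fall of signal versus DMSO baseline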
In short: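 Steps: dose primary human dermal fibroblasts (foreskin); […] fix in 10% TCA; stain with 0.1% SRB; read 560 nm; fit gain or loss of signal against DMSO.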

[20] = read-out: serum amyloid A (SAA), SAA1 (gene 6288); assay: BSK_CASM3C_SAA: BioMAP Diversity Plus: CASM3C Assay for serum amyloid A (SAA) Biomarker Activity (AID 2283049); details: primary human coronary artery smooth muscle cells; actives raise or lower the signal;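 also: SAA protein level quantified by ELISA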

Measured: AC50

CCC(=O)Nc1ccc(Cl)c(Cl)c1
not listed: [20]
inactive: all other assays above

COP(=O)(OC)OC(Br)C(Cl)(Cl)Br (stereo not drawn)
active: [1] 31.2 µM | [3] 32.2 µM | [5] 27.7 µM | [7] 28.6 µM | [8] 11.2 µM | [9] 29.8 µM | [20] 29.9 µM | [10] 28.8 µM | [13] 13.9 µM | [14] 32 µM | [15] 18.5 µM | [16] 31.5 µM | [18] 37.8 µM | [19] 2.6 µM
inactive: [2] | [4] | [6] | [11] | [12] | [17]

Nc1nc(N)nc(NC2CC2)n1
inactive: all assays above

CN1COCN(Cc2cnc(Cl)s2)C1=N[N+](=O)[O-]
inactive: all assays above

CC1=NNC(=O)N(/N=C/c2cccnc2)C1
inactive: all assays above

CCOP(=O)(NC(C)C)Oc1ccc(SC)c(C)c1 (stereo not drawn)
inactive: all assays above

Nc1c(Cl)cc([N+](=O)[O-])cc1Cl
active: [13] 3.97 µM | [19] 27.6 µM
inactive: all other assays above

CCc1cnc(C2=NC(C)(C(C)C)C(=O)N2)c(C(=O)O)c1 (stereo not drawn)
inactive: all assays above

COP(=O)(OC)C(O)C(Cl)(Cl)Cl (stereo not drawn)
active: [8] 20 µM
not listed: [18]
inactive: all other assays above

CCCOCC(=Nc1ccc(Cl)cc1C(F)(F)F)n1ccnc1
active: [2] 32.8 µM | [7] 26 µM | [8] 32.7 µM | [9] 20 µM | [11] 20.9 µM | [13] 31.1 µM | [15] 20 µM | [16] 29.4 µM | [17] 33.8 µM | [18] 38.3 µM | [19] 21.2 µM
inactive: [1] | [3] | [4] | [5] | [6] | [20] | [10] | [12] | [14]

N#CSCSC#N
active: [1] 14.4 µM | [3] 16.1 µM | [4] 21.4 µM | [5] 16.1 µM | [7] 20.5 µM | [8] 2.16 µM | [9] 14.1 µM | [20] 30.2 µM | [10] 14.6 µM | [11] 31.3 µM | [13] 1.09 µM | [14] 30.6 µM | [15] 19.3 µM | [16] 2.52 µM | [17] 1.68 µM | [18] 3.03 µM | [19] 0.225 µM
inactive: [2] | [6] | [12]

CCCCOC(=O)[C@@H](C)Oc1ccc(Oc2ccc(C#N)cc2F)cc1
inactive: all assays above

COc1cc(OC)nc(Sc2cccc(Cl)c2C(=O)O)n1
inactive: all assays above

CSc1nnc(C(C)(C)C)c(=O)n1N
active: [6] 4.43 µM | [13] 12.7 µM | [14] 1.32 µM | [16] 3.97 µM
inactive: all other assays above

C#CCC1=C(C)C(OC(=O)C2C(C=C(C)C)C2(C)C)CC1=O (stereo not drawn)
active: [8] 26.8 µM | [13] 29.6 µM | [16] 29.4 µM | [18] 37.8 µM | [19] 31.5 µM
inactive: all other assays above

CCc1cccc(C)c1N(C(=O)CCl)C(C)COC (stereo not drawn)
active: [13] 20 µM | [19] 16.1 µM
inactive: all other assays above

O=C(O)c1cc(Oc2ccc(C(F)(F)F)cc2Cl)ccc1[N+](=O)[O-]
inactive: all assays above

CNC(=O)Oc1cccc2c1OC(C)(C)O2
active: [17] 12.2 µM
inactive: all other assays above

CCCCN(CC)c1c([N+](=O)[O-])cc(C(F)(F)F)cc1[N+](=O)[O-]
active: [13] 25.5 µM | [19] 27.9 µM
inactive: all other assays above

CON=C(C(=O)OC)c1ccccc1CON=C(C)c1cccc(C(F)(F)F)c1
active: [1] 1.92 µM | [7] 2.68 µM | [8] 8.75 µM | [15] 8.45 µM | [16] 1.47 µM | [17] 2.78 µM | [19] 2.77 µM
inactive: all other assays above

CSC1=N[C@@](C)(c2ccccc2)C(=O)N1Nc1ccccc1
active: [8] 11.5 µM | [16] 25 µM | [19] 23.3 µM
inactive: all other assays above

CC(C1CC1)C(O)(Cn1cncn1)c1ccc(Cl)cc1 (stereo not drawn)
active: [19] 29.9 µM
inactive: all other assays above
